Assay results reported in PubChem BioAssay (NCATS).
Values joined by “and” are separate entries in the source; they are usually repeats but may differ in a detail not shown here. Identical values can stand only once. Inconclusive results are not listed. A call without a number means that no potency is given here. Active and inactive are the calls of the source. Unless noted, calls come from the whole dose curve; as a rule, active = well fitted curve in the direction sought with a large enough effect; inconclusive = small, poorly fitted or top-dose-only effect, or another doubt; inactive = no such curve, though single readings can be large; an effect the other way counts as inactive or inconclusive. Residues, ends and D or L forms follow the SMILES beside them.

Key:
[1] = biological target: Glucocorticoid receptor (Homo sapiens) (UniProt P04150); assay: GR-GFP Redistribution (AID 450;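 active = compounds whose dose series gives a full or clear partial fitted curve of increased nuclear translocation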; note: potency is the fitted concentration of half-maximal effect); conditions: U2OS GR-GFP nuclear translocation, laser cytometry, 2 h
Sequence of Glucocorticoid receptor (Homo sapiens) (P04150 whole entry, looked up, the tested form may be a part): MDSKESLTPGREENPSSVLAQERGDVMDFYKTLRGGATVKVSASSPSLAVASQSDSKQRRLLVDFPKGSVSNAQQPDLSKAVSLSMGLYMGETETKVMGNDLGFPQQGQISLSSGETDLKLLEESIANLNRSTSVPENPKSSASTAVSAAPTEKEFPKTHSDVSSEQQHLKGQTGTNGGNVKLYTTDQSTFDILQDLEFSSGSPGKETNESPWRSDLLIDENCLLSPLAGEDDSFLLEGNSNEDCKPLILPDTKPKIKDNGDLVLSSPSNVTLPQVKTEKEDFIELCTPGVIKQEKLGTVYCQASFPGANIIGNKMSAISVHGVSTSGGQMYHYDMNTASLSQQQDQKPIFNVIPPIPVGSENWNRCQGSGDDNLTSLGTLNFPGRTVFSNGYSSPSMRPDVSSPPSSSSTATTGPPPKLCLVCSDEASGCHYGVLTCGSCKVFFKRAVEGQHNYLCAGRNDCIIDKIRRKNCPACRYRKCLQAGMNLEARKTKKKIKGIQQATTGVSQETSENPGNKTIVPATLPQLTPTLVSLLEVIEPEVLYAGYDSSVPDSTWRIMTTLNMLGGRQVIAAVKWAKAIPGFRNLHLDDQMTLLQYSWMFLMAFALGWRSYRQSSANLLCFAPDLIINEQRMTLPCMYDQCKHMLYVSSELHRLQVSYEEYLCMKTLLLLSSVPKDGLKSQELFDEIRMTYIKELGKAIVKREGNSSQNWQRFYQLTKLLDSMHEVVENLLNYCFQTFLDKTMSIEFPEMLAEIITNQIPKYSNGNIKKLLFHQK

[2] = biological target: Glucocorticoid receptor (Homo sapiens) (UniProt P04150); assay: GR-EFC Redistribution (AID 451; calls by dose curve; note: potency is the fitted concentration of half-maximal effect); conditions: CHO-K1 GR-EFC translocation, beta-gal luminescence, 2 h
Summary of the method: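 Translocation of GR-ED fusion to nuclear EA restores b-gal, read by luminescence after 1 h room-temperature detection. Engineered CHO-K1 biosensor cells, 1,000/well, exposed 2 h at 37 C to titrations up to 46 uM final.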

[3] = biological target: Mitogen-activated protein kinase 10 (Mus musculus) (UniProt Q61831); assay: JNK3 AlphaScreen Assay (AID 530; active = well fitted curve in either direction with a large enough effect, not every such curve was filed as active;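 note: kinase came from lysate of stimulated human HepG2 cells; signal reports phosphorylation of biotinylated GST-cJun 1-79 at Ser73 with 10 µM ATP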)
Summary of the method: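 Compound titrations were preincubated 15 minutes at room temperature with substrate, antibody and pre-activated JNK3-containing HepG2 lysate. Reactions were started with 10 uM ATP and stopped with EDTA-containing bead buffer for AlphaScreen detection.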

[4] = biological target: Ubiquitin carboxyl-terminal hydrolase 1 (Homo sapiens) (UniProt O94782); assay: Inhibitors of USP1/UAF1: Pilot qHTS (AID 504865);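 note: rhodamine fluorescence freed from ubiquitin-rhodamine substrate followed over time; top concentration of the series differs between compounds; nearly all actives have a fitted effect of over 35% in size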
Sequence of Ubiquitin carboxyl-terminal hydrolase 1 (Homo sapiens) (O94782 whole entry, looked up): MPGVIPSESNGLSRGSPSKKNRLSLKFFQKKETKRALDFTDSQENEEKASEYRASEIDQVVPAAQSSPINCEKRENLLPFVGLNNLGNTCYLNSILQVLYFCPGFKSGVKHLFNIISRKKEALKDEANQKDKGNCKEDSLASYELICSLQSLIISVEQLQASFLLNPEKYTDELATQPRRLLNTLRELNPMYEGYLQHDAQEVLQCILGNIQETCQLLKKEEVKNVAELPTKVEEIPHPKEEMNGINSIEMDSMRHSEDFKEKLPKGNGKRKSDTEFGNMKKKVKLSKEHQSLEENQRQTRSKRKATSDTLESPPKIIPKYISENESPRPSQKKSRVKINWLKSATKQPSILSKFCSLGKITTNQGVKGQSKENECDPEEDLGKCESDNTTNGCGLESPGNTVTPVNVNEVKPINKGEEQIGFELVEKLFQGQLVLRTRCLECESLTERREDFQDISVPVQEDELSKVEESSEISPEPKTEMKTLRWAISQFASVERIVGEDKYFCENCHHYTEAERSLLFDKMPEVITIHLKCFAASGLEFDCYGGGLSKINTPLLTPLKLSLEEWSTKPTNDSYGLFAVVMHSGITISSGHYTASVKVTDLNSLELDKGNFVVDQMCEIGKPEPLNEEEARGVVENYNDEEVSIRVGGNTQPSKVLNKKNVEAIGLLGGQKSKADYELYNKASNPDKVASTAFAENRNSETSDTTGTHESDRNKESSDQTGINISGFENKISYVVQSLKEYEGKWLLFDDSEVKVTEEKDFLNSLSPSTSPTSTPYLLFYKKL
Summary of the method: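 1nM USP1/UAF1 + cpd, 15 min RT; start w/ Ub-Rho 150nM final; kinetic FL 480/540 nm, 6 reads q60 s. Buffer 50mM HEPES pH 7.8, 0.5mM EDTA, 1mM TCEP, 0.01% Tween-20, 0.1 mg/ml BSA.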

[5] = biological target: DNA dC->dU-editing enzyme APOBEC-3G (Homo sapiens) (UniProt Q9HC16); assay: qHTS for inhibitors of Vif-A3G interactions: Validation (AID 588379)
Sequence of DNA dC->dU-editing enzyme APOBEC-3G (Homo sapiens) (Q9HC16 whole entry, looked up): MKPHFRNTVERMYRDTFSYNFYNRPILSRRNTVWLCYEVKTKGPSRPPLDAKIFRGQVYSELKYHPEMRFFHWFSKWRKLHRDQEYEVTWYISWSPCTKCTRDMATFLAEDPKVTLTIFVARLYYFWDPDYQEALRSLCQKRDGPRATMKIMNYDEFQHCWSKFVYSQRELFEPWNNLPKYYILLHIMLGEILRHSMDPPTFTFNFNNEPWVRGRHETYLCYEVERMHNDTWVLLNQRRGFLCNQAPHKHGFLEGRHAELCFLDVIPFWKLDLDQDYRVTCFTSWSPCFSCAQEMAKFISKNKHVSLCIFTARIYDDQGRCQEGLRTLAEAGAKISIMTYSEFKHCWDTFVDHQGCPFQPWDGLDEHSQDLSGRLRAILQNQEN
Summary of the method: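 HeLa cells stably expressing Vif and A3G-eYFP, 700 cells/well, incubated overnight at 37 deg C, then exposed to compound overnight at 37 deg C. Inhibition of Vif-mediated degradation read as increased yellow fluorescence (Ex 488/Em 500-530) by laser-scanning cytometry.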

[6] = Primary qHTS for small molecule stabilizers of the endoplasmic reticulum resident proteome: Secreted ER Calcium Modulated Protein (SERCaMP) assay (AID 1508630)
Summary of the method: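 GLuc-SERCaMP-expressing SH-SY5Y cells, pretreated 16 h with compound, are challenged with thapsigargin to empty ER calcium stores; after 4 h, coelenterazine is added directly to the medium and luminescence is imaged.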

[7] = qHTS Assay for Lipid Storage Modulators (AID 1519; calls by dose curve); conditions: Drosophila S3 cells, BODIPY lipid droplet/cell ratio, laser cytometry, cells loaded with oleic acid
Summary of the method: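 Cells seeded at 5,000 per well were treated with compounds over a concentration series and loaded with oleic acid (400 uM, as added). Lipid droplet fluorescence (488 nm excitation, 500-530 nm channel) was read by laser-scanning cytometry and normalized to 20 uM Triacsin C.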

[8] = qHTS for Inhibitors of Plasmodium falciparum (DD2) proliferation (AID 504314);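 note: parasite DNA measured by SYBR Green fluorescence after red cell lysis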
Summary of the method: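 Quantitative HTS growth inhibition: SYBR Green I binding to parasite DNA after 72 h drug exposure of infected erythrocytes (0.3% parasitemia, 2.5% hematocrit). Signals normalized per plate to inhibitor and vehicle wells.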

[9] = qHTS for Inhibitors of Plasmodium falciparum (GB4) proliferation (AID 504315); note: nearly all actives have a fitted effect of over 50% in size
Summary of the method: (§1)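 Erythrocytes infected with P. falciparum line (0.3% parasitemia, 2.5% hematocrit final) incubated with compounds 72 h at 37 °C, 5% CO2; SYBR Green lysis buffer added, fluorescence read next day. Normalized to 0.29 uM artemisinin and DMSO.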

[10] = qHTS for Inhibitors of Plasmodium falciparum (7G8) proliferation (AID 504316); note: nearly all actives have a fitted effect of over 65% in size
Summary of the method: as §1

[11] = qHTS for Inhibitors of Plasmodium falciparum (HB3) proliferation (AID 504318); note: nearly all actives have a fitted effect of over 60% in size
Summary of the method: as §1

[12] = measured here: cell count channel max response
[13] = measured here: lipid channel max response

Compound: O=C(c1c(O)c2ccc(Cl)cc2[nH]c1=O)C1CC1
- Potency [1]: > 46 µM (inactive)
- Potency [2]: > 46 µM (inactive)
- Potency [3]: inactive
- Potency [4]: inactive
- Potency [5]: inactive
- Potency [6]: inactive

Compound: CC(=O)NCC(=O)N[C@H](CCC(=O)O)C(=O)O (HELM PEPTIDE1{[ac].G.[dE]}$$$$V2.0)
- Potency [1]: > 46 µM (inactive)
- Potency [2]: > 46 µM (inactive)
- Potency [3]: inactive
- activity change, negative = inhibition ([7]; at 57.5 µM (top of the series)): 3.36% (inactive)
- max response [7, 12]: 6.18%
- max response [7, 13]: 9.84%
- Potency [4]: inactive
- Potency [5]: inactive
- Potency [6]: inactive

Compound: C[C@H](CCC(=O)O)C1CC[C@H]2C3CC[C@@H]4C[C@H](O)CC[C@]4(C)C3C[C@H](O)[C@]12C (stereo not given in full)
- Potency [6]: inactive

Compound: O[C@@H](c1ccccc1)C1CCN(CCc2ccccc2)CC1
- Potency [1]: > 46 µM (inactive)
- Potency [2]: > 46 µM (inactive)
- Potency [3]: inactive
- activity change, negative = inhibition ([7]; at 57.5 µM (top of the series)): 3% (inactive)
- max response [7, 12]: 5.72%
- max response [7, 13]: 10.3%
- Potency [5]: inactive

Compound: C[C@@]12CCC[C@H]1C1CC[C@H]3C[C@H](O)CC[C@]3(C)C1CC2 (stereo not given in full)
- Potency [6]: inactive

Compound: COC(=O)[C@@H]1[C@@H]2C[C@H]3c4[nH]c5ccccc5c4CCN3C[C@@H]2CC[C@@H]1O
- Potency [3]: inactive
- activity change, negative = inhibition ([7]; at 25.7 µM (top of the series)): 1.23% (inactive) and -2.04% (inactive) and -1.29% (inactive)
- max response [7, 12]: -5.31% and -9.47% and 16%
- max response [7, 13]: -5.26% and -13% and 13.4%
- Potency [4]: inactive
- Potency [5]: inactive
- Potency [6]: inactive

Compound: COc1cc(N)c(Cl)cc1C(=O)OCCCN1CCCCC1
- Potency [1]: > 46 µM (inactive)
- Potency [2]: > 46 µM (inactive)
- Potency [3]: inactive
- activity change, negative = inhibition ([7]; at 57.5 µM (top of the series)): 2.57% (inactive)
- max response [7, 12]: 19.2%
- max response [7, 13]: 21.4%
- Potency [4]: inactive
- Potency [5]: inactive
- Potency [6]: inactive

Compound: CC(CCCCC(=O)Nc1ccc(C(F)(F)F)cc1)NCCc1cnc[nH]1 (stereo not given)
- Potency [6]: inactive

Compound: O=S(=O)(c1cccc2cnccc12)N1CCNCC1
- Potency [1]: > 46 µM (inactive)
- Potency [2]: > 46 µM (inactive)
- Potency [3]: inactive
- Potency [4]: inactive
- Potency [5]: inactive

Compound: COC(=O)C1=C(C)NC(C)=C(C(=O)NCCCN2CCC(c3ccccc3)(c3ccccc3)CC2)C1c1ccc([N+](=O)[O-])cc1 (stereo not given)
- Potency [6]: inactive

Compound: NC(CC(=O)Nc1ccc(Oc2cc(F)c(F)cc2Br)cc1)C(=O)O (stereo not given)
- Potency [6]: inactive

Compound: CCC(N)(C(=O)O)c1ccc(C(=O)O)cc1 (stereo not given)
- Potency [6]: inactive

Compound: CC1(C)CO[C@H](CC(=O)O)CN1
- Potency [1]: > 46 µM (inactive)
- Potency [2]: > 46 µM (inactive)
- Potency [3]: inactive
- activity change, negative = inhibition ([7]; at 57.5 µM (top of the series)): -3% (inactive)
- max response [7, 12]: -8.35%
- max response [7, 13]: -12.8%
- Potency [5]: inactive
- Potency [6]: inactive

Compound: c1ccc(Oc2nc(NC3CCCCC3)c3[nH]cnc3n2)cc1
- Potency [6]: inactive

Compound: Clc1ccc(-c2nc3sccn3c2/C=N/OCc2ccc(Cl)c(Cl)c2)cc1
- Potency [6]: inactive

Compound: CC1=C(\C=C/C(C)=C/C=C\C(C)=C\C(=O)O)C(C)(C)CCC1
- Potency [1]: > 46 µM (inactive) and > 20.6 µM (inactive)
- Potency [2]: > 46 µM (inactive) and > 20.6 µM (inactive)
- Potency [3]: inactive
- activity change, negative = inhibition ([7]; at 25.7 µM (top of the series)): 0.599% (inactive) and 0.957% (inactive)
- max response [7, 12]: -6.58% and 5.14%
- max response [7, 13]: -6.6% and 8.88%
- Potency [4]: inactive
- Potency [5]: inactive
- Potency [6]: inactive

Compound: CC[C@@H](C)[C@H]1O[C@]2(CC[C@@H]1C)C[C@@H]1C[C@H](C/C=C(/C)[C@H](O[C@@H]3C[C@H](OC)[C@H](O[C@@H]4C[C@H](OC)[C@@H](O)[C@H](C)O4)[C@H](C)O3)[C@@H](C)/C=C\C=C3CO[C@@H]4[C@H](O)C(C)=C[C@@H](C(=O)O1)[C@]34O)O2 (tested in a mixture with another compound)
- Potency [1]: > 46 µM (inactive)
- Potency [2]: > 46 µM (inactive)
- Potency [5]: inactive
- Potency [6]: inactive

Compound: CCN(CC)CCCCC1CCN(CC(=O)N2c3ccccc3C(=O)Nc3cccnc32)CC1
- Potency [6]: inactive

Compound: CCCCCCCC(=O)O[C@H](CC(=O)O)C[N+](C)(C)C
- Potency [1]: > 46 µM (inactive)
- Potency [2]: > 46 µM (inactive)
- Potency [3]: inactive
- Potency [4]: inactive
- Potency [5]: inactive
- Potency [6]: inactive

Compound: NS(=O)(=O)c1cccc2c1c([N+](=O)[O-])cc1[nH]c(=O)c(=O)[nH]c12
- Potency [1]: > 46 µM (inactive)
- Potency [2]: > 46 µM (inactive)
- Potency [3]: inactive
- Potency [5]: inactive
- Potency [6]: inactive

Compound: COC(=O)C1=C(C(=O)OC)[C@@H]2N(C)c3ccccc3[C@@]23C[C@@H](C(=O)OC)N(C(=O)Nc2cccc(C#N)c2)C3=N1
- Potency [8]: inactive
- Potency [9]: inactive
- Potency [10]: inactive
- Potency [11]: inactive

Compound: COc1ccc([N+](=O)[O-])c2c1CCN2C(=O)CC[C@H](N)C(=O)O
- Potency [1]: 4.81 µM (active)
- Potency [2]: > 46 µM (inactive)
- Potency [3]: inactive
- Potency [4]: inactive
- Potency [5]: inactive

Compound: COC(=O)C1=C(C)N(Cc2ccco2)C(=O)NC1c1ccco1 (stereo not given)
- Potency [8]: inactive
- Potency [9]: inactive
- Potency [10]: inactive
- Potency [11]: inactive

Compound: COc1ccc2c(c1)O[C@@H](c1ccc3c(c1)OCO3)[C@H](OC(=O)Nc1ccc(OC(F)F)cc1)C2=O
- Potency [8]: inactive
- Potency [9]: inactive
- Potency [10]: inactive
- Potency [11]: inactive

Compound: COc1cccc([C@@H]2[C@@H](C)CC[C@@H]3C(=O)NC[C@H](O)CN32)c1
- Potency [8]: inactive
- Potency [9]: inactive
- Potency [10]: inactive
- Potency [11]: inactive
